Experimental findings from PubChem BioAssay (Tox21) are described below.

Several values for one entry are separate records, joined by “and”; a condition that tells them apart may be missing. Identical values can stand only once. Inconclusive results are not listed. A structure can be active in one record and inactive in another. Activity calls are given as the source filed them. The call rests on the fitted dose curve; in most records, active means well fitted cell-killing curve with a large enough effect in the repeat runs; inconclusive means weak or mixed curves, or effect the other way; inactive means flat fitted curve, though single readings scatter.
On the % scale 0 is the no-effect control and ±100 the full control effect; potency means the concentration at half of the fitted maximal effect.

The experiment in a line: qHTS assay to identify small molecule agonists of the sonic hedgehog signaling (Shh) pathway - cell viability counter screen (AID 1259366). Further: nearly all actives have a fitted effect of over 50% in size. Particulars: NIH/3T3 Gli1-Luc viability, CellTiter-Fluor, 24 h; series mostly up to 92.4 µM; viability change, negative = cytotoxic: at the top concentration. From the text:
National Center for Advancing Translational Sciences [NCATS]
NIH Chemical Genomics Center [NCGC]
U.S. Environmental Protection Agency [EPA]
National Institutes of Environmental Health Sciences [NIEHS]
National Toxicology Program [NTP]
U.S. Food and Drug Administration [FDA]
The sonic hedgehog (Shh) pathway is essential for normal embryonic development. Dysregulation of the Shh pathway can cause severe developmental defects in organs. Therefore chemicals that interfere with the pathway are potential developmental toxicants. A cell line designated 3T3Gli1-Luc (DMB/OARSA/CFSAN/FDA, Laurel, MD), a NIH/3T3 derived clone containing stably integrated Gli1-Luc reporter is used to detect chemical interference of the Shh pathway, by changes in the expression of the firefly Luc gene under the control of the Gli1 transcriptional response element. This cell line was used to screen Tox21 libraries for identifying and prioritizing the potential developmental toxicants that interfere Shh pathway. The cytotoxicity of the compounds was tested in parallel by measuring the cell viability using CellTiter-Fluor assay system (Promega, Madison, WI) in the same wells.
Tox21 Assay Protocol Summary:
3T3 Gli1-Luc cells were dispensed at 2,000 per well in 5uL of culture medium into white solid bottom 1536-well plates (Greiner Bio-One, Monroe, NC) using a Multidrop Combi (Thermo Scientific, Waltham, MA) dispenser. The assay plates were incubated at 37 C and 5% CO2 for 4hr, and then 23nL of compounds dissolved in DMSO and positive control were transferred using a Pintool station (Wako, San Diego, CA). The assay plates were incubated at 37C and 5% CO2 for 24hr. For viability read, after 23hr of compound treatment, 1uL of CellTiter-Fluor reagent (Promega Corporation, Madison, WI) was added to each well of the assay plates using Flying Reagent Dispenser (FRD, Aurora Discovery, San Diego, CA) and incubated the assay plates at 37C for 1hr. The fluorescence signal was quantified using a ViewLux plate reader (Perkin Elmer, Shelton, CT).
As to `CN(C)Cc1ccccc1O`, the “viability change, negative = cytotoxic” value is 1.81% (inactive).

For the molecule `OCCN1CCN(CCCN2c3ccccc3Sc3ccc(C(F)(F)F)cc32)CC1`, the Potency is 23.7 µM (active).

As for `CCc1oc2ccccc2c1C(=O)c1cc(I)c(O)c(I)c1`, the “viability change, negative = cytotoxic” value is -2.29% [at 42.5 µM] (inactive).

As to `CC(=O)[C@H]1CC[C@H]2[C@@H]3CCC4=CC(=O)CC[C@]4(C)[C@H]3CC[C@]12C`, the “viability change, negative = cytotoxic” value is 28% (inactive).

As to `CC(=O)Oc1cc2c(s1)CCN(C(C(=O)C1CC1)c1ccccc1F)C2` (stereo not given), the “viability change, negative = cytotoxic” value was 8.39% [at 42.5 µM] (inactive).

Take `C=Cc1ccccc1C=C`: the “viability change, negative = cytotoxic” value is 9.36% [at 240 µM] (inactive).

Regarding `O=[N+]([O-])c1ccc(O)cc1C(F)(F)F`, the “viability change, negative = cytotoxic” value was 7.39% (inactive).

As for `C=CC(=O)OCCOC(=O)C=C`, the “viability change, negative = cytotoxic” value is -1.09% (inactive).

`CCCCC(CC)COC(=O)CCCCC(=O)OCc1ccccc1` (stereo not given): the “viability change, negative = cytotoxic” value was -3.45% (inactive).

Take `O=C(Nc1ccc2c(O)c(N=Nc3ccc(N=Nc4ccc(S(=O)(=O)O)cc4)cc3)c(S(=O)(=O)O)cc2c1)c1ccccc1`: the Potency was 10.9 µM (active).

With `Oc1c(I)cc(Cl)c2cccnc12`, the Potency entry is “inactive”.

Consider `Cc1c(C)c([N+](=O)[O-])c(C(C)(C)C)c([N+](=O)[O-])c1C`, for which the “viability change, negative = cytotoxic” value is -4.67% (inactive).

With `CC(C)(C)c1ccc(C(O)CCCN2CCC(C(O)(c3ccccc3)c3ccccc3)CC2)cc1` (stereo not given), the Potency was 26.6 µM (active).

On to `Oc1cc(Cl)cc(Cl)c1Cl`, for which the “viability change, negative = cytotoxic” value is -6.24% (inactive).

Consider `COC(=O)Nc1nc2ccc(C(=O)c3ccccc3)cc2[nH]1`, for which the “viability change, negative = cytotoxic” value is -9.3% [at 42.5 µM] (inactive).

With `CCCCCCCCCCCCCC[N+](C)(C)Cc1ccccc1`, the Potency was 24.7 µM (active).

Take `O=C(O)c1cc(-c2ccc(F)cc2F)ccc1O`: the “viability change, negative = cytotoxic” value is 2.05% [at 42.5 µM] (inactive).

`CCC(=O)C(=O)CC`: the “viability change, negative = cytotoxic” value was -2.64% (inactive).

In the case of `CC(=O)c1ccc(C(C)=O)cc1`, the “viability change, negative = cytotoxic” value was 2.23% (inactive).

Turning to `Cc1c2ccccc2c(C)c2c1ccc1ccccc12`, the Potency result was “inactive and 68.6 µM (active)”.

Regarding `CC(CCc1ccccc1)NCC(O)c1ccc(O)c(C(N)=O)c1` (stereo not given), the Potency was 19.3 µM (active).

`Nc1nc(-c2ccccc2)cs1`: the “viability change, negative = cytotoxic” value was -1.57% (inactive).

With `COc1cc(/C=C/c2ccccc2)oc(=O)c1`, the “viability change, negative = cytotoxic” value was 3.08% (inactive).

With `CNC(=O)c1ccccc1Sc1ccc2c(/C=C/c3ccccn3)n[nH]c2c1`, the Potency was 13.3 µM (active).

On to `CCCCCc1ccc(Cl)cc1`, for which the “viability change, negative = cytotoxic” value is 2.75% (inactive).

For the molecule `CC(CO)Oc1ccccc1` (stereo not given), the “viability change, negative = cytotoxic” value was -9.33% (inactive).

For the molecule `CC1=Nc2ccccc2C1(C)C`, the “viability change, negative = cytotoxic” value was 4.07% (inactive).

Regarding `CC(C)=CCNc1ncnc2c1ncn2[C@@H]1O[C@H](CO)[C@@H](O)[C@H]1O`, the Potency is 13.3 µM (active).

With `CCCCCCCCCCCCOCCOCCOCCOCCOCCOCCOCCOCCOCCO`, the “viability change, negative = cytotoxic” value was -11% [at 42.5 µM] (inactive).

In the case of `CN1CCN2c3ccccc3Cc3ccccc3C2C1` (stereo not given), the “viability change, negative = cytotoxic” value is -26.4% [at 42.5 µM] (inactive).

Consider `COc1ccc2c(c1)c(CC(=O)OC/C=C(\C)CC/C=C(\C)CCC=C(C)C)c(C)n2C(=O)c1ccc(Cl)cc1`, for which the “viability change, negative = cytotoxic” value was 2.02% [at 42.5 µM] (inactive).

As to `O=C(/C=C/c1ccccc1)OC/C=C/c1ccccc1`, the “viability change, negative = cytotoxic” value is 3.39% (inactive).

As for `C=CCn1c(=O)n(CC=C)c(=O)n(CC=C)c1=O`, the “viability change, negative = cytotoxic” value is 0.968% (inactive).

Turning to `Cc1cc(-c2ccc(N=Nc3cc(S(=O)(=O)O)c4ccccc4c3N)c(C)c2)ccc1N=Nc1cc(S(=O)(=O)O)c2ccccc2c1N`, the “viability change, negative = cytotoxic” value was 3.83% (inactive).

Consider `COc1c(C)c2c(c(O)c1C/C=C(\C)CCC(=O)OCCN1CCOCC1)C(=O)OC2`, for which the “viability change, negative = cytotoxic” value is 5.43% [at 42.5 µM] (inactive).

Regarding `CCCC(=O)OCCc1ccccc1`, the “viability change, negative = cytotoxic” value was 0.538% (inactive).

Consider `COC(=O)c1ccccc1C`, for which the “viability change, negative = cytotoxic” value was 3.42% (inactive).

On to `COC(C)=O`, for which the “viability change, negative = cytotoxic” value was 2.54% (inactive).

`c1cnccn1`: the “viability change, negative = cytotoxic” value was -0.369% (inactive).

As for `FC(F)(F)c1cccc(Cl)c1`, the “viability change, negative = cytotoxic” value was 3.99% (inactive).
